Measured values: PubChem BioAssay (NCATS)
Records with an inconclusive call do not appear. Active and inactive are the calls of the source. The call rests on the fitted dose curve; in most records, active means well fitted inhibition curve with a large enough effect; inconclusive means small, poorly fitted or top-dose-only effect; inactive means flat fitted curve, though single readings scatter.

What was measured:
[1] = qHTS profiling for inhibitors of Plasmodium falciparum proliferation (AID 504749);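 further: 0% = DMSO vehicle and full inhibition = artemisinin control; nearly all actives have a fitted effect of over 60% in size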; details: P. falciparum in erythrocytes, SYBR Green DNA, 72 h
How it was run: (§1)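 Quantitative HTS: compounds pinned into medium, infected erythrocytes added (0.3% parasitemia, 2.5% hematocrit), 72 h culture at 37 C under 5% CO2. Saponin/Triton lysis with SYBR Green I, overnight RT, then fluorescence read.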

3D7 = assay: as above; details: P. falciparum in erythrocytes, SYBR Green DNA, 72 h; series mostly up to 28.7 µM
How it was run: as §1

7G8 = assay: as above; details: P. falciparum in erythrocytes, SYBR Green DNA, 72 h; series mostly up to 28.7 µM
How it was run: as §1

AA1029 = assay: as above; details: P. falciparum in erythrocytes, SYBR Green DNA, 72 h; series mostly up to 28.7 µM
How it was run: as §1

AS120 = assay: as above; details: P. falciparum in erythrocytes, SYBR Green DNA, 72 h; series mostly up to 28.7 µM
How it was run: as §1

ATS189 = assay: as above; details: P. falciparum in erythrocytes, SYBR Green DNA, 72 h; series mostly up to 28.7 µM
How it was run: as §1

ATS95 = assay: as above; details: P. falciparum in erythrocytes, SYBR Green DNA, 72 h; series mostly up to 28.7 µM
How it was run: as §1

C2A = assay: as above; details: P. falciparum in erythrocytes, SYBR Green DNA, 72 h; series mostly up to 28.7 µM
How it was run: as §1

CP185 = assay: as above; details: P. falciparum in erythrocytes, SYBR Green DNA, 72 h; series mostly up to 28.7 µM
How it was run: as §1

CP191 = assay: as above; details: P. falciparum in erythrocytes, SYBR Green DNA, 72 h; series mostly up to 28.7 µM
How it was run: as §1

CP192 = assay: as above; details: P. falciparum in erythrocytes, SYBR Green DNA, 72 h; series mostly up to 28.7 µM
How it was run: as §1

CP194 = assay: as above; details: P. falciparum in erythrocytes, SYBR Green DNA, 72 h; series mostly up to 28.7 µM
How it was run: as §1

[2] = at 28.7 µM (top of the series), parasite line A
[3] = at 28.7 µM (top of the series), parasite line B

CN1C(=O)C[C@@H](C(=O)N[C@@H](Cc2cnc[nH]2)C(=O)N2CCC[C@H]2C(N)=O)NC1=O
inactive: activity, negative = inhibition [1, 2] 13.6% | activity, negative = inhibition [1, 3] -7.4% | Potency (3D7) | Potency (7G8) | Potency (AA1029) | Potency (AS120) | Potency (ATS189) | Potency (ATS95) | Potency (C2A) | Potency (CP185) | Potency (CP191) | Potency (CP192) | Potency (CP194)

CC(C)O
inactive: activity, negative = inhibition [1, 2] 2.73% | activity, negative = inhibition [1, 3] 13.2% | Potency (3D7) | Potency (7G8) | Potency (AA1029) | Potency (AS120) | Potency (ATS189) | Potency (ATS95) | Potency (C2A) | Potency (CP185) | Potency (CP191) | Potency (CP192) | Potency (CP194)

CC(=O)Nc1ccc(OC(C)=O)cc1
inactive: activity, negative = inhibition [1, 2] 10.5% | activity, negative = inhibition [1, 3] 11.7% | Potency (3D7) | Potency (7G8) | Potency (AA1029) | Potency (AS120) | Potency (ATS189) | Potency (ATS95) | Potency (C2A) | Potency (CP185) | Potency (CP191) | Potency (CP192) | Potency (CP194)

NCCO/C=C/[C@H](N)C(=O)O
inactive: activity, negative = inhibition [1, 2] 6.56% | activity, negative = inhibition [1, 3] 15.6% | Potency (3D7) | Potency (7G8) | Potency (AA1029) | Potency (AS120) | Potency (ATS189) | Potency (ATS95) | Potency (C2A) | Potency (CP185) | Potency (CP191) | Potency (CP192) | Potency (CP194)

CCOC(=O)c1cc(-c2ccccc2)nc2ccc(C)cc12
inactive: activity, negative = inhibition [1, 2] 17.4% | activity, negative = inhibition [1, 3] 7.25% | Potency (3D7) | Potency (7G8) | Potency (AA1029) | Potency (AS120) | Potency (ATS189) | Potency (ATS95) | Potency (C2A) | Potency (CP185) | Potency (CP191) | Potency (CP192) | Potency (CP194)

CN[C@@H]1[C@H](O[C@H]2[C@H](O[C@H]3[C@H](O)[C@@H](O)[C@H](N=C(N)N)[C@@H](O)[C@@H]3N=C(N)N)O[C@@H](C)[C@]2(O)C=O)O[C@@H](CO)[C@H](O)[C@H]1O
inactive: activity, negative = inhibition [1, 2] 5.41% | activity, negative = inhibition [1, 3] 15.5% | Potency (3D7) | Potency (7G8) | Potency (AA1029) | Potency (AS120) | Potency (ATS189) | Potency (ATS95) | Potency (C2A) | Potency (CP185) | Potency (CP191) | Potency (CP192) | Potency (CP194)

C[Se]CC[C@H](N)C(=O)O
inactive: activity, negative = inhibition [1, 2] 7.69% | activity, negative = inhibition [1, 3] 13.1% | Potency (3D7) | Potency (7G8) | Potency (AA1029) | Potency (AS120) | Potency (ATS189) | Potency (ATS95) | Potency (C2A) | Potency (CP185) | Potency (CP191) | Potency (CP192) | Potency (CP194)

c1ccc(-n2cnnn2)cc1
inactive: activity, negative = inhibition [1, 2] 4.13% | activity, negative = inhibition [1, 3] -7.64% | Potency (3D7) | Potency (7G8) | Potency (AA1029) | Potency (AS120) | Potency (ATS189) | Potency (ATS95) | Potency (C2A) | Potency (CP185) | Potency (CP191) | Potency (CP192) | Potency (CP194)

C=CCN1CCCC1CNC(=O)c1cc(S(N)(=O)=O)cc(OC)c1OC (stereo not given)
inactive: activity, negative = inhibition [1, 2] -0.688% | activity, negative = inhibition [1, 3] 8.33% | Potency (3D7) | Potency (7G8) | Potency (AA1029) | Potency (AS120) | Potency (ATS189) | Potency (ATS95) | Potency (C2A) | Potency (CP185) | Potency (CP191) | Potency (CP192) | Potency (CP194)

O=P(O)(O)OP(=O)(O)OP(=O)(O)O
inactive: activity, negative = inhibition [1, 2] -4.84% | activity, negative = inhibition [1, 3] 8.54% | Potency (3D7) | Potency (7G8) | Potency (AA1029) | Potency (AS120) | Potency (ATS189) | Potency (ATS95) | Potency (C2A) | Potency (CP185) | Potency (CP191) | Potency (CP192) | Potency (CP194)

O=C(O)CCC(=O)c1ccc(-c2ccccc2)cc1
inactive: activity, negative = inhibition ([1]; at 12.8 µM (top of the series), parasite line A) -3.71% | activity, negative = inhibition ([1]; at 12.8 µM (top of the series), parasite line B) 12.2% | Potency (3D7) | Potency (7G8) | Potency (AA1029) | Potency (AS120) | Potency (ATS189) | Potency (ATS95) | Potency (C2A) | Potency (CP185) | Potency (CP191) | Potency (CP192) | Potency (CP194)

CCCCCCOC(=O)c1cccnc1
inactive: activity, negative = inhibition [1, 2] 6.05% | activity, negative = inhibition [1, 3] -29.8% | Potency (3D7) | Potency (7G8) | Potency (AA1029) | Potency (AS120) | Potency (ATS189) | Potency (ATS95) | Potency (C2A) | Potency (CP185) | Potency (CP191) | Potency (CP192) | Potency (CP194)

FC(F)(F)C(F)(F)C(F)(F)C(F)(F)C(F)(F)F
inactive: activity, negative = inhibition [1, 2] 11% | activity, negative = inhibition [1, 3] 17.9% | Potency (3D7) | Potency (7G8) | Potency (AA1029) | Potency (AS120) | Potency (ATS189) | Potency (ATS95) | Potency (C2A) | Potency (CP185) | Potency (CP191) | Potency (CP192) | Potency (CP194)

CCN(CC)C(=S)S
inactive: activity, negative = inhibition [1, 2] -22.3% | activity, negative = inhibition [1, 3] -18.1% | Potency (3D7) | Potency (7G8) | Potency (AA1029) | Potency (AS120) | Potency (ATS189) | Potency (ATS95) | Potency (C2A) | Potency (CP185) | Potency (CP191) | Potency (CP192) | Potency (CP194)

NC(=S)NS(=O)(=O)c1ccc(N)cc1
inactive: activity, negative = inhibition [1, 2] -3.33% | activity, negative = inhibition [1, 3] -5.51% | Potency (3D7) | Potency (7G8) | Potency (AA1029) | Potency (AS120) | Potency (ATS189) | Potency (ATS95) | Potency (C2A) | Potency (CP185) | Potency (CP191) | Potency (CP192) | Potency (CP194)
